PubChem BioAssay (NCI)
This is part of a sample that, as a whole, favours compounds with a hit. Of some 83,000 tested, about 20% had one in any assay.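 The test compound was applied at a single concentration to cells in 96-well plates for 48 hours, and percent growth was recorded.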 Values without a mark were called inactive. The source made the active and inactive calls. Rule for the calls: active = growth percent below 10; inactive = the rest.

Tests used:
Experiment in all cases: NCI-60 one-dose screen, 48 h (100 = growth as untreated, 0 = no growth, -100 = all killed)
Conditions in all cases: 10 µM
[1] = tested on: SN12C renal
[2] = tested on: UO-31 renal
[3] = tested on: TK-10 renal
[4] = tested on: ACHN renal
[5] = tested on: CAKI-1 renal
[6] = tested on: A498 renal
[7] = tested on: CCRF-CEM leukemia
[8] = tested on: MOLT-4 leukemia
[9] = tested on: SR leukemia
[10] = tested on: RPMI-8226 leukemia
[11] = tested on: OVCAR-8 ovarian
[12] = tested on: OVCAR-5 ovarian
[13] = tested on: OVCAR-4 ovarian
[14] = tested on: SK-OV-3 ovarian
[15] = tested on: IGROV1 ovarian
[16] = tested on: OVCAR-3 ovarian
[17] = tested on: HS 578T breast
[18] = tested on: NCI/ADR-RES ovarian
[19] = tested on: T-47D breast

| Compound | growth [1] | growth [2] | growth [3] | growth [4] | growth [5] | growth [6] | growth [7] | growth [8] | growth [9] | growth [10] | growth [11] | growth [12] | growth [13] | growth [14] | growth [15] | growth [16] | growth [17] | growth [18] | growth [19] |
| --- | --- | --- | --- | --- | --- | --- | --- | --- | --- | --- | --- | --- | --- | --- | --- | --- | --- | --- | --- |
| O=C(Nc1cccc(-n2cc(-c3ccncc3)c(-c3ccc(O)c(Cl)c3)n2)c1)Nc1ccc(Cl)c(Cl)c1 | 17% | -11.3% (active) | 16.7% | 9.03% (active) | -21.1% (active) | 23.2% | 0.782% (active) | -10% (active) | -0.568% (active) | -30.8% (active) | -24.9% (active) | 31.4% | 13.8% | 19% | -0.387% (active) | -16.5% (active) | -0.243% (active) | 17.9% | -3.41% (active) |
| N#CCCN1C/C(=C/c2ccccc2)C(=O)/C(=C/c2ccccc2)C1 | 25.3% | 51.6% | 95.6% | 8.94% (active) | 19.1% | 106% | -1.14% (active) | 4.56% (active) | -2.02% (active) | -14.4% (active) | 0.855% (active) | 84.4% | 40.5% | 67.8% | 55.8% | 16% | -9.54% (active) | 1.6% (active) | 68% |
| CCN1CCCC1CNC(=O)c1ncc(-c2ccc(C(F)(F)F)cc2)c(NC2CCCCCC2)n1 (centres undefined) | 86.7% | 45% | 74.1% | 93.5% | 83% | 58.3% | 63.3% | 66.3% | -16.6% (active) | 58.9% | 74% | 101% | 78% | 89.9% | 77% | 79.5% | 92.1% | 89.7% | 78.9% |
| O=C(O)CC(Cl)C(Cl)CC(=O)O (centres undefined) | 102% | 81.1% | 95.7% | 103% | 91.6% | 105% | 89.9% | 97.1% | 0.349% (active) | 99.2% | 102% | 106% | 104% | 98.1% | 106% | 106% | 115% | 102% | 99.6% |
| COc1ccc(-c2nn(-c3cccc(NC(=O)c4cccc(C(F)(F)F)c4)c3)cc2-c2ccncc2)cc1Cl | 45.3% | 13.9% | 41% | 36.8% | 11.3% | -11.9% (active) | 7.1% (active) | 24% | 4.46% (active) | 6.49% (active) | 33% | 55.8% | 60.7% | 37.8% | 42.4% | 11.9% | 24.9% | 15.2% | 18.6% |
| CC(=O)C1CCC2C3CC(F)C4=CC(=O)CCC4(C)C3C(O)CC12C (centres undefined) | 92% | 75.8% | 122% | 99.7% | 96.1% | 116% | 93.6% | 85.8% | 92.9% | 83.4% | 94.2% | 105% | 98.6% | 83.9% | 97.2% | 114% | 122% | 94.9% | 119% |
| COc1cc(Cl)cc(-c2nn(-c3cccc(NC(=O)c4ccc(N5CCOCC5)c(C(F)(F)F)c4)c3)cc2-c2ccncc2)c1 | 79.8% | 40.7% | 90.6% | 50.1% | 46.7% | 31.5% | 31.7% | 38.3% | 18.4% | 25.2% | 42.1% | 78.4% | 67.9% | 75.7% | 96.5% | 69.4% | 40.7% | 46.1% | 49.2% |
| Cc1cc(=O)[nH]c(N/N=C/c2ccccc2O)n1 | 86.2% | 43.6% | 97.3% | 59.8% | 82.3% | 108% | 35% | 67.3% | 26.8% | 68.6% | 83.3% | 95.2% | 22.4% | 78.3% | 59.6% | 6.7% (active) | 104% | 16.3% | 48.7% |
| Nc1ccccc1NC(=O)CCCCC(=O)Nc1ccc2c(c1)/C(=C/c1ccc[nH]1)C(=O)N2 | 66.9% | 72.2% | 68.2% | 92.7% | 81.6% | -5.06% (active) | 50.7% | 47.7% | 62.7% | 56.2% | 78.5% | 96.5% | 52.1% | 72.5% | 59.8% | 65.8% | 52.3% | 107% | 59.6% |
| COc1ccc(OC)c(NC(=O)c2sc3nc4c(cc3c2N)C(=O)CCC4)c1 | 95.5% | 84.7% | 98% | 106% | 86.3% | 3.5% (active) | 84.4% | 93.1% | 73.7% | 95.8% | 96.1% | 101% | 109% | 44.7% | 96.4% | 118% | 96.8% | 91% | 93.9% |
| COc1ccc(Cl)cc1-n1nnc(-c2nc3ccccc3[nH]2)c1N | 94.3% | 71.9% | 85.9% | 51.4% | 67.7% | 89.3% | 104% | 98.5% | 71.8% | 53.9% | 82.4% | 96.2% | -79.9% (active) | 62.6% | 85.5% | 86.7% | 43.3% | 92.1% | 67.5% |
| c1ccc(CNc2ncnc3scc(-c4cccs4)c23)nc1 | 63% | 47.7% | 126% | 54.7% | 58% | 27.6% | 63.7% | 50.5% | 61.5% | 40.9% | 63.1% | 99% | 41.2% | 85.1% | 63.6% | 52.8% | 79.7% | 58.8% | 47.3% |
| N#Cc1ncc(-c2cc(F)c(F)c(F)c2)c(NC2CCCCCC2)n1 | 83.6% | 89.4% | 105% | 92.6% | 92.9% | 52.2% | 83.9% | 78.1% | 78.8% | 81.1% | 96.2% | 104% | 77.8% | 88.3% | 93.5% | 100% | 73.3% | 95.3% | 72.6% |
| CC1=C(N2CCOCC2)C(N2CCOCC2)=C(C)C(=O)C1=O | 110% | 83.6% | 99% | 101% | 101% | 88.6% | 102% | 92.7% | 97.4% | 105% | 97.2% | 97.6% | 104% | 105% | 101% | 109% | 109% | 110% | 95.1% |
| O=C(Nc1ccc(Cl)cc1)N1NC(c2ccc(Cl)cc2)C=C1c1ccccc1 (centres undefined) | 108% | 85.8% | 103% | 116% | 103% | 103% | 58.3% | 83.7% | 81.4% | 99.5% | 97% | 124% | 91.5% | 97% | 95.3% | 103% | 123% | 115% | 94% |
| COc1ccc(/C=C2/CN(C(=O)c3ccccc3F)C/C(=C\c3ccc(OC)cc3)C2=O)cc1 | 65.7% | 46.1% | 130% | 65.2% | 67.6% | 122% | 4.22% (active) | 23.5% | -23.2% (active) | -19% (active) | 19% | 106% | 61.3% | 76.7% | 30.6% | 26.9% | 38.9% | 50.4% | 62.7% |
